Data reported in paper PMC4336329 (PLoS ONE, 2015).
About 14,000 (4.5%) of roughly 310,000 compounds showed an effect of 50% or more. The effect is printed as a negative number. This is one part of a sample in which strong results are shown more often than they occur.

Target: human ether-à-go-go-related gene (hERG) potassium channel (human, UniProt Q12809)
Assay: primary screen, population patch clamp on CHO cells stably expressing hERG; higher = less effect of the substance
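Further: peak tail current of the secondary pulse compared with the same well before compound.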

human ether-à-go-go-related gene (hERG) potassium channel, sequence (Q12809 whole entry, looked up): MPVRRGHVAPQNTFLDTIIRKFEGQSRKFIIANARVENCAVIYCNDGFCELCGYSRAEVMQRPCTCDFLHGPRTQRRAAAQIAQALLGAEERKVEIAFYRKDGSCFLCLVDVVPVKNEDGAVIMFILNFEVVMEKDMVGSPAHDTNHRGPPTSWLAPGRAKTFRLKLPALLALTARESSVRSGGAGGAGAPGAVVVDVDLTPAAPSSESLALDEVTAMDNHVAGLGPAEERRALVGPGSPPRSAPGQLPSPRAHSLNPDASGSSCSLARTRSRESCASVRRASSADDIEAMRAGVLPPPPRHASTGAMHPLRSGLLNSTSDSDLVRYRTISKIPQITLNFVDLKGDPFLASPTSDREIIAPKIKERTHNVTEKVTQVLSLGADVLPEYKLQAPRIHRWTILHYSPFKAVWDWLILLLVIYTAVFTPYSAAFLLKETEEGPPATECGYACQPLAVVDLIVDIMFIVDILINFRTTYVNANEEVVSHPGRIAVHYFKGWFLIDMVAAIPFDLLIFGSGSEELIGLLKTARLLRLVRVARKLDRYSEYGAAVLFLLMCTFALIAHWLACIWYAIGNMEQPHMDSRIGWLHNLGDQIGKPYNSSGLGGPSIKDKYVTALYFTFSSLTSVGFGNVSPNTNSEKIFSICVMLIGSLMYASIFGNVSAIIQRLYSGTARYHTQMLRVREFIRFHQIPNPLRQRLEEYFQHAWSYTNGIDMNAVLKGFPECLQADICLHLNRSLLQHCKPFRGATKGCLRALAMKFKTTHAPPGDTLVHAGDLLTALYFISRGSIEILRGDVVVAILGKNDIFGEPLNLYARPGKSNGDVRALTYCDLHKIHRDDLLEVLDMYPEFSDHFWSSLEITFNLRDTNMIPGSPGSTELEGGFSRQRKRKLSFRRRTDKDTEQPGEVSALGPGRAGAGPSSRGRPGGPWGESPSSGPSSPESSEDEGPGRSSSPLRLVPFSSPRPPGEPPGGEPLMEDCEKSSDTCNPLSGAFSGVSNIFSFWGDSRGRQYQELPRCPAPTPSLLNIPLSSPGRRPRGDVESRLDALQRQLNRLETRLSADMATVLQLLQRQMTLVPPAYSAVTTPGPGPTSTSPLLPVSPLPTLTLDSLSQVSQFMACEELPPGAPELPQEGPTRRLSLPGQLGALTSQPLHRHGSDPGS

Structure (SMILES)	hERG current change (%, negative = inhibition) at 10uM
Cc1cc(OCC(=O)Nc2ccc(CN3CCOCC3)cc2)ccc1Cl	-51.8%
COc1ccc(S(=O)(=O)N2CCN3CCCC3C2)cc1 (stereo not shown)	22.7%
Cc1c(Cl)c([N+](=O)[O-])nn1CC(=O)N1CCN(Cc2ccccc2)CC1	-71%
CC(Cc1cccs1)NC(=O)Nc1ccc(Cl)cc1 (stereo not shown)	1.12%
CN(CCCC(=O)Nc1ccccc1)S(=O)(=O)c1ccc(Cl)cc1	-47.9%
CC(C)CNC(=O)CC(=O)NN=C1CCCC1	19.5%
O=C(CSc1nnc(CNC(=O)c2ccccc2F)o1)NCc1ccccc1	-7.93%
N#CC(C(=O)OC1CCCCC1)c1nc2ccccc2nc1N1CCOCC1 (stereo not shown)	-36.8%
CN1CCC(=O)N([C@H](CO)c2ccccc2)CC1	3.76%
COc1ccccc1C(=O)COC(=O)c1nc(Cl)ccc1Cl	-0.91%
CNC(=S)NNC(=O)c1c(C)nc2cc(C)ccn12	7.15%
COCCCNC(=O)CCSc1ccc(Cl)cc1	-8.9%
Cc1cc(C)n2cc(CSc3ccc(Br)cc3)nc2n1	-63.8%
Clc1ccc2c(NNc3ccccc3Cl)ccnc2c1	7.9%
Cc1cc(OCC(=O)N2CCC(C(=O)O)(c3ccccc3)CC2)c2c(C)cc(=O)oc2c1	11.6%
CCCCCCc1cc2cc(C(=O)NC)c(=N)oc2cc1O	-7.38%
O=C(COC(=O)c1ccc(Br)o1)Nc1cccc(S(=O)(=O)N2CCCCCC2)c1	-14.9%
CC(=O)Nc1cccc(C(=O)NC(C)c2ccc(-n3ccnc3)cc2)c1 (stereo not shown)	-0.474%
O=C(C[n+]1ccn(-c2ccccc2)c1)c1ccc([N+](=O)[O-])cc1.[Br-]	-61.3%
COCCCNC(=O)CCn1nc(-c2ccc(Cl)cc2)ccc1=O	-27.9%
O=C(NCCNc1ccccc1[N+](=O)[O-])c1cc(F)c(F)cc1Cl	-52.1%
Cc1cccnc1CN1CCN(Cc2nc(Cc3cccc(F)c3)no2)CC1	-29.5%
CCN(CC(=O)Nc1c(F)cccc1F)C(=O)c1ccc2ccccc2n1	-19.6%
O=C(c1ccc(Br)o1)N1CCN(c2ccccc2F)CC1	-4.94%
O=C(Nc1ccc2ccccc2c1)N1CCN(c2ncccc2C(F)(F)F)CC1	-7.58%

Structure (SMILES)	hERG current change (%, negative = inhibition) at 10uM
COc1ccccc1NC(=O)CSc1nc2nccnc2c(=O)n1Cc1cccs1	-69.9%
Cc1ccc(N2C(=O)CC(Nc3cccc4ccccc34)C2=O)cc1 (stereo not shown)	27.6%
O=C(O)c1c(C(=O)O)c(-c2ccc(Br)cc2)n2c1CSC2	15%
COc1ccc(CC2(CO)CCN(Cc3cnn(-c4ccccc4OC)c3)CC2)cc1	-64.8%
O=C(OCc1ccc([N+](=O)[O-])cc1)C1CC(=O)N(CCc2ccccc2)C1 (stereo not shown)	-69.4%
O=C(Nc1cc2c3c(c1)CC(=O)N3CCC2)C1CCCCC1	-5.43%
Fc1cccc(Nc2nc(-c3ccncc3)nc3ccccc23)c1	15.4%
COc1ccc(OC(C)C(=O)N2CCC(C)CC2)cc1 (stereo not shown)	-5.47%
COc1cc(OC)c(OC)cc1CN1CCN(C(=O)COc2ccc3ccccc3c2)CC1.O=C(O)C(=O)O	-36.4%
Cc1ccc(S(=O)(=O)CCC(=O)OCC(=O)c2c[nH]c3ccccc23)cc1	-8.93%
Cc1ccc(-c2nc(N)sc2CC(=O)OCC(=O)N2C(C)CCCC2C)cc1 (stereo not shown)	-7.22%
CN(CC(=O)Nc1cccc(F)c1)C(=O)CCCNC(=O)c1ccc(Cl)cc1	-36.7%
O=C(NCCN1CCN(C(=O)c2cc3ccccc3oc2=O)CC1)c1cc2ccccc2oc1=O	-15.9%
COc1cc(/C=C(/C(=O)c2cccs2)c2nc3ccccc3[nH]2)cc(OC)c1O	-56.1%
Cc1ccc(OC(C)C(=O)Nc2cc(C)on2)cc1 (stereo not shown)	2.53%
O=C1CC2(CCN(C(=O)C(=O)c3c[nH]c4ccccc34)CC2)Oc2ccccc21	-55.3%
c1cc(C(c2nnnn2C2CCCCC2)N2CCN3CCCC3C2)ccn1 (stereo not shown)	-1.98%
COc1ccc(OC)c(S(=O)(=O)N2CCN(C(=O)c3cc(C4CC4)nn3-c3ccccc3)CC2)c1	-11.1%
O=C(CCn1c(=O)oc2ccccc21)Nc1cccc(Cl)c1	-2.8%
CC(C)(C)c1ccc(C(=O)NNC(=O)CCc2ccccc2)cc1	7.16%
COC(=O)c1ccccc1OCCCN(C)C.O=C(O)C(=O)O	-17.4%
CCOC(=O)c1c(CN2CCC(C)CC2)oc2ccc(OC)cc12	-51.2%
Cc1c(Cl)cccc1NC(=S)N1CC2CC(C1)c1cccc(=O)n1C2 (stereo not shown)	-4.67%
Cc1cc(C(=O)N2CCN(c3ncccn3)CC2)sc1-c1ccccc1	-3.34%
